Measurements published in publication PMC5540273 (PLoS ONE, 2017).

Experiments:
Conditions in all cases: concentration: 1 μM,replicates: in singlicate; n = 1
CAMK1 = tested on: CAMK1
CAMK2A = tested on: CAMK2A
CAMK2B = tested on: CAMK2B
CAMK2D = tested on: CAMK2D
CAMK2G = tested on: CAMK2G
CAMK4 = tested on: CAMK4
CAMKK1 = tested on: CAMKK1
CAMKK2 = tested on: CAMKK2
CASK = tested on: CASK
CDC2L1 = tested on: T1, CDC2L1
T1 construct: gene CDK11B
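Also: KINOMEscan kinase panel screen.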

Structure (SMILES) | %Inh (CAMK1) | %Inh (CAMK2A) | %Inh (CAMK2B) | %Inh (CAMK2D) | %Inh (CAMK2G) | %Inh (CAMK4) | %Inh (CAMKK1) | %Inh (CAMKK2) | %Inh (CASK) | %Inh (CDC2L1)
O=C(Nc1ccc(Oc2ccc3nc(NC(=O)C4CC4)cn3n2)c(F)c1)c1cccn(-c2ccccc2)c1=O | 5% | 1% | 0% | 3% | 2% | 21% | 11% | 1% | 3% | 13%
Cn1ccc2ncnc(Oc3ccc(NC(=O)Nc4cnn(C(C)(C)C)c4)c(Cl)c3)c21 | 9% | 0% | 17% | 0% | 2% | 7% | 0% | 0% | 10% | 0%
CN(c1ccccc1CNc1nc(Nc2ccc3c(c2)CC(=O)N3)ncc1C(F)(F)F)S(C)(=O)=O | 0% | 22% | 18% | 0% | 59% | 0% | 58% | 64% | 0% | 0%
CC(=O)Nc1nc2cnc(Nc3cc(NC(=O)c4cccc(CC(C)(C)C#N)c4)ccc3C)nc2s1 | 4% | 0% | 0% | 7% | 14% | 0% | 21% | 11% | 0% | 16%
COc1cc2nccc(Nc3ccc(Oc4ccccc4)cc3)c2cc1OC.Cl [GI261656] | 20% | 0% | 0% | 16% | 18% | 0% | 7% | 17% | 0% | 0%
O=C(Nc1cccc(C(F)(F)F)c1)c1cccc(Oc2ccc3nccn3n2)c1 | 1% | 0% | 0% | 0% | 0% | 0% | 8% | 0% | 17% | 1%
O=C(Nc1cccc(Oc2ccc3nccn3n2)c1)Nc1cccc(C(F)(F)F)c1 | 5% | 0% | 0% | 0% | 0% | 0% | 5% | 0% | 26% | 1%
